± gives the standard deviation.
What was measured:
Settings in all cases: modulator concentration 10 µM
[1] = tested on: RAW-Dual (murine macrophage reporter line); experiment: NF-kB reporter (SEAP) activity fold change vs agonist alone; higher = enhanced NF-kB activity
Method in brief: (§1)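 RAW-Dual murine macrophage reporter cells were seeded at 50 000 per well in 384-well plates and pre-incubated 1 hour at 37 °C with compound pin-transferred to 10 μM final. After 1 hour, a PRR agonist was added and cells incubated overnight. Supernatant NF-κB (SEAP, QUANTI-Blue, 620 nm absorbance) and IRF (Lucia luciferase, QUANTI-Luc, luminescence) signals were divided by the mean agonist-only control on the same plate to give fold change. Two replicate plates were averaged, with errors by propagation.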

[2] = tested on: RAW-Dual (murine macrophage reporter line); experiment: IRF reporter (Lucia luciferase) activity fold change vs agonist alone; higher = enhanced IRF activity
Method in brief: as §1

[3] = tested on: RAW-Dual (murine macrophage reporter line); experiment: viability score (confluency relative to resting cells, overnight) (fraction); higher = more viable, active = viable (0.7 or more)
Method in brief: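 Two confluency masks, generated with IncuCyte software over all imaged wells, were applied to IncuCyte images of RAW-Dual macrophages. The cells, in 384-well plates, had been exposed overnight to 10 μM final compound. The viability score is confluency as a fraction of resting cells, and a compound met the cutoff only with both masks above 70% of resting cells.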

[4] = agonist: CpG ODN 1826 0.5 ug/mL

Row | SMILES | NF-kB reporter [1, 4] | NF-kB reporter ([1]; agonist: LPS 0.1 ug/mL) | NF-kB reporter ([1]; agonist: MPLA […]) | IRF reporter ([2]; agonist: 3'3'-cGAMP 10 ug/mL) | IRF reporter ([2]; agonist: LPS 0.1 ug/mL) | IRF reporter ([2]; agonist: MPLA […]) | viability score [3]
1 | CN(C)c1nc(CNS(C)(=O)=O)nc(N2CCCCC2)n1 | 1 ± 0.092 | 1.08 ± 0.091 | 1.03 ± 0.044 | 0.991 ± 0.044 | 1.03 ± 0.071 | 0.965 ± 0.21 | 1 (active)
2 | O=c1cc(O)nc(SCc2c(F)c(F)c(F)c(F)c2F)[nH]1 | 1.01 ± 0.08 | 0.913 ± 0.07 | 1.05 ± 0.049 | 0.646 ± 0.066 | 1.01 ± 0.1 | 1.03 ± 0.21 | 1 (active)
3 | Ic1ccc(N=Cc2ccc(C=Nc3ccc(I)cc3)cc2)cc1 | 1.03 ± 0.081 | 0.868 ± 0.083 | 0.997 ± 0.097 | 0.954 ± 0.038 | 1.24 ± 0.19 | 1.44 ± 0.23 | 1.02 (active)
4 | Cc1cc(OC2CN(C(=O)Cn3cnc4ccccc43)C2)cc(=O)n1C1CC1 | 1.16 ± 0.11 | 1.09 ± 0.099 | 0.97 ± 0.026 | 1 ± 0.04 | 1.06 ± 0.06 | 0.955 ± 0.092 | 0.997 (active)
5 | CS(=O)(=O)N1C2CCC1CC(NC(=O)NC1CCCC1)C2 (stereo unspecified) | 1.01 ± 0.11 | 1.03 ± 0.12 | 0.88 ± 0.059 | 0.98 ± 0.093 | 1.21 ± 0.14 | 1.2 ± 0.26 | 1.01 (active)
6 | COc1cc(OC)cc(C(=O)N2CCN(c3ccc(Nc4cccc(C)n4)nn3)CC2)c1 | 0.54 ± 0.042 | 0.981 ± 0.081 | 1.01 ± 0.029 | 0.904 ± 0.039 | 0.951 ± 0.096 | 1.12 ± 0.2 | 0.996 (active)
7 | NC(=O)c1nc(F)cnc1O | 1.06 ± 0.25 | 1.04 ± 0.051 | 2.37 ± 1.4 | 0.897 ± 0.031 | 1.27 ± 0.14 | 1.39 ± 0.14 | 1.01 (active)
8 | CCC(=O)N1c2ccccc2NC2=C(C(=O)CC(c3ccccc3Cl)C2)C1c1ccc(C)cc1 (stereo unspecified) | 1.02 ± 0.17 | 0.983 ± 0.079 | 0.961 ± 0.15 | 0.837 ± 0.022 | 1.2 ± 0.17 | 1.23 ± 0.36 | 1.01 (active)
9 | CN(Cc1cnc2nc(N)nc(N)c2n1)c1ccc(C(=O)N[C@@H](CCC(=O)O)C(=O)O)cc1 | 0.668 ± 0.16 | 0.862 ± 0.28 | 0.764 ± 0.045 | 0.612 ± 0.049 | 1.02 ± 0.35 | 0.993 ± 0.16 | 0.574 (inactive)
10 | CCCC1=NN2C(=N)C(=Cc3ccc(OCc4ccc(F)cc4)c(OCC)c3)C(=O)N=C2S1 | 0.992 ± 0.1 | 1.03 ± 0.057 | 0.97 ± 0.084 | 0.965 ± 0.04 | 1.59 ± 0.17 | 1.19 ± 0.073 | 1.01 (active)
11 | CCOC(=O)c1c(C)nn(C2CCCCC2)c1N | 1.1 ± 0.1 | 1.02 ± 0.049 | 1.09 ± 0.099 | 0.954 ± 0.044 | 1.2 ± 0.075 | 1.37 ± 0.12 | 1.02 (active)
12 | CS(=O)(=O)O.Cc1ccc(NC(=O)c2ccc(CN3CCN(C)CC3)cc2)cc1Nc1nccc(-c2cccnc2)n1 | 0.119 ± 0.03 | 1.27 ± 0.28 | 1.89 ± 0.17 | 0.201 ± 0.0064 | 0.97 ± 0.18 | 1.75 ± 0.3 | 0.957 (active)
13 | CCOc1ccc2nc(NC(=O)c3ccc(Br)cc3F)sc2c1 | 1.15 ± 0.095 | 1.1 ± 0.098 | 1 ± 0.041 | 0.873 ± 0.071 | 1.05 ± 0.067 | 0.946 ± 0.15 | 0.994 (active)
